This note sets out measurements from PubChem BioAssay AID652208 (Broad Institute, 2013).

Entries with a potency or affinity are not part of this list. A number with no mark means an inactive call.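 The calls were made as follows: active = Loss of cell signal with fitted half-effect dose at or below twice the top valid tested dose; inconclusive = Poor fit, or flat fit from -70 to -30 percent; inactive = Half-effect above limit, rising signal, or flat within 30 percent.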

The assay can be described thus: HEK293T cell cytotoxicity, dose response, cytotoxicity control for HIV Vif inhibitor project, cherry-picks (AID 652208).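 Also: 0% = median neutral control wells and -100% = median staurosporine control wells.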 Particulars: HEK293T viability, CellTiter-Glo luminescence, 24 h; series mostly up to 26 µM; activity change, negative = cytotoxicity: at the top concentration. (In general: Cellular ATP, detected with luciferase, serves as a proxy for viable cell number.)
With `O=C(O)c1ccc(-c2nc(-c3cccc(C(F)(F)F)c3)cs2)cc1`, the “activity change, negative = cytotoxicity” value is -7.98%. With `CNC(=O)COc1ccccc1C(=O)Nc1ccc2c(c1)oc1ccccc12` the figure was -10.8%; with `CCOC(=O)C1CCCN(CC(=O)Nc2c(C(=O)OC)[nH]c3ccc(Cl)cc23)C1` (configuration not stated), -13.6%; with `COc1ccc(NC(=O)Cn2nnc(C(=O)Nc3ccccc3C)c2N)cc1`, -3.75%.

`COc1ccc(OC)c(/C(O)=C/C(=O)C(=O)Nc2cc(C)ccc2OC)c1`: the “activity change, negative = cytotoxicity” value was -1.12%. Turning to `COc1ccc(C(=O)Nc2cc(OC)c(NC(=O)Nc3ccccc3)cc2OC)cc1`, the “activity change, negative = cytotoxicity” value is -5.66%. Turning to `O=C1S/C(=C/c2ccc(N3CCOCC3)o2)C(=O)N1Cc1c(F)cccc1Cl`, the “activity change, negative = cytotoxicity” value is -15.8%.

On to `CCOc1ccc(Nc2nc3c(C)cccc3cc2C#N)cc1`, for which the “activity change, negative = cytotoxicity” value is -0.828%. To `Cc1ccc(S(=O)(=O)NC(=O)Nn2c(C)nnc2C)cc1` belongs -11.6%. To `CCCCOc1ncnc2c1[nH]c1ccccc12` belongs -16.2%; to `Cc1cc(NS(=O)(=O)c2ccc(NC(=O)c3ccc(Cl)cc3Cl)cc2)no1`, 0.157%; to `CN(C)c1ccc(/C=C2\SC(=O)N(CCc3nnc(N)s3)C2=O)cc1`, -1.54%.

Regarding `Cc1ccc(Nc2cc(=O)[nH]c(=O)[nH]2)cc1C`, the “activity change, negative = cytotoxicity” value was -11.3%. For the compound `CCN(CC(=O)Nc1c(F)cccc1F)C(=O)c1cccc(-n2cccc2)c1`, the “activity change, negative = cytotoxicity” value was 0.82%. With `COc1ccc(CC(NC(C)=O)C(=O)NC2CCN(C(=O)c3ccccc3F)CC2)cc1` (configuration not stated) the figure was -6.87%; with `CC(C)(C)NC(=O)NC(=O)COc1ccccn1`, 5.18%; with `CCN(CC)C(=O)c1ccc(C(=O)c2c(C)cc(C)cc2C)cc1`, -14.2%. Regarding `CCOC(=O)c1c(NC(=O)CCC(=O)N2CCOCC2)sc2c1CC(C)(C)OC2`, the “activity change, negative = cytotoxicity” value is 6.96%. As to `CC(C)C(NC(=O)c1ccccc1NC(=O)C(C)(C)C)C(=O)N1CCOCC1` (configuration not stated), the “activity change, negative = cytotoxicity” value was 5%. As to `COc1cc(-c2cc(=O)c3c(O)c(OC)c(OC)cc3o2)cc(OC)c1O`, the “activity change, negative = cytotoxicity” value was -8.86%. To `CCN1C(=O)NC(c2ccccc2)C1=O` (configuration not stated) belongs 1.17%.

For `CCN1CCc2c(sc(N)c2C(N)=O)C1`, the “activity change, negative = cytotoxicity” value was 0.158%. As for `COCc1cc(C)nc(SCC(=O)Nc2cccc3cccnc23)c1C#N`, the “activity change, negative = cytotoxicity” value was 7.55%. To `COc1cc(OC)cc(C(=O)N[C@H](C(=O)Nc2ccc3c(c2)OCO3)C(C)C)c1` belongs 6.27%. Take `COc1c2occc2c(OC)c2c(=O)cc(C)oc12`: the “activity change, negative = cytotoxicity” value is -0.016%. With `COc1ccc(CCNC(=O)[C@@H](NC(N)=O)C(C)C)cc1` the figure was -1.58%; with `O=C(CCCn1c(=S)[nH]c2ccccc2c1=O)N1CCN(c2cccc(Cl)c2)CC1`, -17.7%; with `C=CCN1C(=O)/C(=C/c2ccc(-c3ccc(F)cc3)o2)SC1=S`, -18.7%. With `CCOC(=O)c1nc(Nc2ccc(C(=O)OC)cc2)c2ccccc2n1`, the “activity change, negative = cytotoxicity” value is -17.9%. Take `CCc1nnc(NC(=O)c2sc3nc4cc(C)ccc4cc3c2N)s1`: the “activity change, negative = cytotoxicity” value is 3.92%.

Regarding `COc1ccc(C(=O)Nc2c(Cl)cc(Cl)cc2C(=O)N2CCOCC2)cc1`, the “activity change, negative = cytotoxicity” value is -3.42%. With `CC(OC(=O)c1c[nH]c2ccccc12)C(=O)N1CCCC1` (configuration not stated) the figure was -0.409%; with `COc1ccccc1C(C)NC(=O)Cc1ccsc1` (configuration not stated), 5.66%.

Take `Cc1cc(/C=C2\C(=N)N3C(SCc4ccccc4)=NSC3=NC2=O)c(C)n1Cc1ccccc1`: the “activity change, negative = cytotoxicity” value is -3.76%.

Turning to `OC(CNCc1ccccc1Cl)COc1ccc(F)cc1` (configuration not stated), the “activity change, negative = cytotoxicity” value is -10.6%. To `CCOC(=O)C[C@@H](C#N)NC(=O)[C@@H]1CCCN1C(=O)[C@@H](NC(=O)c1ccc(N)c(Cl)c1)C(C)(C)C` belongs -8.24%. With `Cc1ccc(CNCCCSc2ncccn2)cc1` the figure was -8.7%.
